Data on one sequence can be found in publication PMC7862700, “An all-to-all approach to the identification of sequence-specific readers for epigenetic DNA modifications on cytosine”.

Test in all cases: DAPPL (digital affinity profiling via proximity ligation, sequencing); 10 mM Tris-HCl pH 7.5, 50 mM NaCl, 1 mM DTT, 4% glycerol, room temperature, 30 min; GST-TFs on glutathione beads, 16-mer random dsDNA library, 0.1% formaldehyde crosslink after washing; high values mean tight binding
One test concerns the target T1, FLI1 (Homo sapiens, UniProt Q01543 1-452).
T1 sequence: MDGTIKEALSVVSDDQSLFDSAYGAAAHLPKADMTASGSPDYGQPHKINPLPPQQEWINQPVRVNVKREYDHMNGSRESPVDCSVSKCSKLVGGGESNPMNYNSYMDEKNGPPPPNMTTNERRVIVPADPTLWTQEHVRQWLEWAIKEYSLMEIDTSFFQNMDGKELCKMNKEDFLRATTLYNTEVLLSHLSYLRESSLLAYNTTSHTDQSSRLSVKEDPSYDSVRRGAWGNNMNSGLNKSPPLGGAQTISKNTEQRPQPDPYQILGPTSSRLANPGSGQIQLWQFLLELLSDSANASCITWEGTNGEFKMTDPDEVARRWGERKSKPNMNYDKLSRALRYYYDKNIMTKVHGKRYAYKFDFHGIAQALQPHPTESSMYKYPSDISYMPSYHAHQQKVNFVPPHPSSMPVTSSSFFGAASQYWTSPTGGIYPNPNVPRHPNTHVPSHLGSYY
The following applies: protein: recombinant; tags: N-terminal GST; dsDNA, one strand shown. The method in brief: (§1)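 Binding signal is given per hexamer as its read frequency for a factor divided by its frequency in the tag-only sample. GST-fused human transcription factors were expressed in yeast, captured on glutathione beads, barcoded with DNA and pooled with that sample, then incubated with 200 nmole of a 16-mer random double-stranded DNA library in Tris/NaCl/DTT/glycerol buffer for 30 min at room temperature. The pools were then washed, crosslinked, proximity-ligated, amplified by PCR and sequenced on an Illumina NextSeq500.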

The next test concerns the target T2, ELK1 (Homo sapiens, UniProt P19419 1-428).
T2 sequence: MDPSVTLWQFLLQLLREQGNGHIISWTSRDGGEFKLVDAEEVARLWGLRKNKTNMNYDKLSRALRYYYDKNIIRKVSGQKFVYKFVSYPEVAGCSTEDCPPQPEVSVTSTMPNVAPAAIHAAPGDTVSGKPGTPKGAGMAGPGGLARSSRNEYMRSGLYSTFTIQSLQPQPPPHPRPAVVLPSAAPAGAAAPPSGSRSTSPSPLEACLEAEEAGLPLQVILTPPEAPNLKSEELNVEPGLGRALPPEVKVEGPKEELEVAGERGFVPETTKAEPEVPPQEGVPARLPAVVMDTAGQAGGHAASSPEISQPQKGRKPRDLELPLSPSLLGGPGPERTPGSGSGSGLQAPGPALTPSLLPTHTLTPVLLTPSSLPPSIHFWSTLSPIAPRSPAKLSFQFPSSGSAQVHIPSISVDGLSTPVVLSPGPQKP
The following applies: protein: recombinant; tags: N-terminal GST; dsDNA, one strand shown. In a few lines:
as §1

In the next test the target is T3, GABPA (Homo sapiens, UniProt Q06546 1-454).
T3 sequence: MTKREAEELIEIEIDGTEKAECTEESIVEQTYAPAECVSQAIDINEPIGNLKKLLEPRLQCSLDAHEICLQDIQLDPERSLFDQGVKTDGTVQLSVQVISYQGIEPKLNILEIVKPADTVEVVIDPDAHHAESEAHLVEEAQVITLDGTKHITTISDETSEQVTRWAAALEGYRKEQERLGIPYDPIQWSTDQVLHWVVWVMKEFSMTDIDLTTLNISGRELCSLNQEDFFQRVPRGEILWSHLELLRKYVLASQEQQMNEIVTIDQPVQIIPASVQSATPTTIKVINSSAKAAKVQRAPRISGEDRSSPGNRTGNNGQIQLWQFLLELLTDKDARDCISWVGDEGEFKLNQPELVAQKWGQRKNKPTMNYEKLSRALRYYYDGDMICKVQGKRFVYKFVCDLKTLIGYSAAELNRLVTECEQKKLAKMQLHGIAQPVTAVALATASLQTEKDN
The following applies: protein: recombinant; tags: N-terminal GST; dsDNA, one strand shown. In a few lines:
as §1

Another test deals with T4, ERG (Homo sapiens, UniProt P11308 1-479).
T4 sequence: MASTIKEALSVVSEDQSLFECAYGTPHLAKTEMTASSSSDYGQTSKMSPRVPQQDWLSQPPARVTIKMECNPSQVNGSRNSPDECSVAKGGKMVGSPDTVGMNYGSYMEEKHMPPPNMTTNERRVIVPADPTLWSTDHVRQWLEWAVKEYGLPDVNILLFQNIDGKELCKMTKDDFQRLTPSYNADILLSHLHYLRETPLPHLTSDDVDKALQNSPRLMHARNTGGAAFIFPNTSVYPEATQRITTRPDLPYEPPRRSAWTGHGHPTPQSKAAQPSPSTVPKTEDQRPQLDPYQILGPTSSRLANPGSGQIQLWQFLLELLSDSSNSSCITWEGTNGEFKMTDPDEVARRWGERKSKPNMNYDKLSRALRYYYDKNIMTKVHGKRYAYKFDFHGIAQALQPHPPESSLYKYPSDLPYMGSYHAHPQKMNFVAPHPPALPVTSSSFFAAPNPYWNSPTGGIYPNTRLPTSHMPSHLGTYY
The following applies: protein: recombinant; tags: N-terminal GST; dsDNA, one strand shown. In a few lines:
as §1

In the next test the target is ELF1 (Homo sapiens, UniProt P32519 1-619). The following applies: protein: recombinant; tags: N-terminal GST; dsDNA, one strand shown. In a few lines: as §1
Sequence of ELF1 (P32519 whole entry): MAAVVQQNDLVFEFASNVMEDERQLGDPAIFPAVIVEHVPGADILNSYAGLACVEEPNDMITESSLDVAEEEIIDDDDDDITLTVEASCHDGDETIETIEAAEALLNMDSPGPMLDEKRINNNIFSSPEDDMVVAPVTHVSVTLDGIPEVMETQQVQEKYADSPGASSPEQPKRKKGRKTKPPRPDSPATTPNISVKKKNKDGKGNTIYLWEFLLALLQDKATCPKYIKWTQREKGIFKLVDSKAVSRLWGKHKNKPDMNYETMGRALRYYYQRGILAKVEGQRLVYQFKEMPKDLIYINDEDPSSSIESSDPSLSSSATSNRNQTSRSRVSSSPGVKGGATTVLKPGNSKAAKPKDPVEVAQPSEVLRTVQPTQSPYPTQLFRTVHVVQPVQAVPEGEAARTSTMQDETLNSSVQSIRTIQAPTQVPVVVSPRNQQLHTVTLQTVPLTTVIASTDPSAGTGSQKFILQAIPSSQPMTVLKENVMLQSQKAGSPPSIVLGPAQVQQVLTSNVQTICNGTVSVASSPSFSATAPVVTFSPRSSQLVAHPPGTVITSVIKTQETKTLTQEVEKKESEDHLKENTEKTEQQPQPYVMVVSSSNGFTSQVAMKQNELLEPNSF
The target in a further test is T5, EHF (Homo sapiens, UniProt Q9NZC4 1-300).
T5 sequence: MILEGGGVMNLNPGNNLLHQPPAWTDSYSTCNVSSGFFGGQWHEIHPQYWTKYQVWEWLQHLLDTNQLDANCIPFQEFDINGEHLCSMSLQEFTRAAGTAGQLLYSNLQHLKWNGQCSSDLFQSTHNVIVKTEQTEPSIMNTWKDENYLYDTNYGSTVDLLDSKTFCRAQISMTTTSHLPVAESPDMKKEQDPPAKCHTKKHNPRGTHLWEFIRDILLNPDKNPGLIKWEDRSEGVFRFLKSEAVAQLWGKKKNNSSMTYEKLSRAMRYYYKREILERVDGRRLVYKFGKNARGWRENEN
The following applies: protein: recombinant; tags: N-terminal GST; dsDNA, one strand shown. In a few lines:
as §1

The next test addresses SPI1 (Homo sapiens, UniProt P17947 1-270). The following applies: protein: recombinant; tags: N-terminal GST; dsDNA, one strand shown. The method in brief: as §1
A further test concerns the target SPIB (Homo sapiens, UniProt Q01892 1-262). The following applies: protein: recombinant; tags: N-terminal GST; dsDNA, one strand shown. In a few lines:
as §1

The target of a further test is T6, ELK3 (Homo sapiens, UniProt P41970 1-407).
T6 sequence: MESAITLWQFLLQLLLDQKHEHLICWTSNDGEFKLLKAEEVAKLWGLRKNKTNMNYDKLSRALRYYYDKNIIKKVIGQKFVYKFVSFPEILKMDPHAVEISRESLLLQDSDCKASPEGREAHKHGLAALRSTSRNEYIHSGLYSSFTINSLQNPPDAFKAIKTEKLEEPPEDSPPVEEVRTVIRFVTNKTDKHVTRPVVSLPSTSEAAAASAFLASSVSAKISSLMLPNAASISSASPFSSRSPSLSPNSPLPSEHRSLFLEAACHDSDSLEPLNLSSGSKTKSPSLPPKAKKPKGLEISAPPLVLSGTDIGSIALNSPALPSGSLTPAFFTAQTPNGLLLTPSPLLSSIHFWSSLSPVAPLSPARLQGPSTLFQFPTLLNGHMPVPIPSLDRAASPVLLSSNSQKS
The following applies: protein: recombinant; tags: N-terminal GST; dsDNA, one strand shown. In a few lines:
as §1

The next test deals with T7, FEV (Homo sapiens, UniProt Q99581 1-238).
T7 sequence: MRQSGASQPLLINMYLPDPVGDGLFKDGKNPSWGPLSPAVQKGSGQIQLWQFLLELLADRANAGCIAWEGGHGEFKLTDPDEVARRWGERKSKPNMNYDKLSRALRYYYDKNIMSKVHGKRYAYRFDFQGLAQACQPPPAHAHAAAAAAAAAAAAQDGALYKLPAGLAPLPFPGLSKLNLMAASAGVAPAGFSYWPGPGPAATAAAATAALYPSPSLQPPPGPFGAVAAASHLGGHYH
The following applies: protein: recombinant; tags: N-terminal GST; dsDNA, one strand shown. In a few lines:
as §1

For another test, the target named is ETV5 (Homo sapiens, UniProt P41161 1-510). The following applies: protein: recombinant; tags: N-terminal GST; dsDNA, one strand shown. In a few lines: as §1
Sequence of ETV5 (P41161 whole entry): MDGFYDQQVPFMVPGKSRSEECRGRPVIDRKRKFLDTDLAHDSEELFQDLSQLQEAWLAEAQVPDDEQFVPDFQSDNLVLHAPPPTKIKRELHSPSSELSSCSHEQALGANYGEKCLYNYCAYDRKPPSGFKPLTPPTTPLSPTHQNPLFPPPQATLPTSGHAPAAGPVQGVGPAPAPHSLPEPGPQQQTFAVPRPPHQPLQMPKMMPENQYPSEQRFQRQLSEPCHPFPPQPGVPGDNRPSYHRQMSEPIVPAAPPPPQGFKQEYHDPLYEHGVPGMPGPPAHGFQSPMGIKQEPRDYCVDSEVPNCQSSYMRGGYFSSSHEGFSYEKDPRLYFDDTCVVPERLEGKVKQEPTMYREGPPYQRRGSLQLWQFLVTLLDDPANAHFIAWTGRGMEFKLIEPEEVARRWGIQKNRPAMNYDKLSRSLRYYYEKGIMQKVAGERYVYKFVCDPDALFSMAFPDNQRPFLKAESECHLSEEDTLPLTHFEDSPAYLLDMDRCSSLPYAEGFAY
For the next test, the target named is HSF1 (Homo sapiens, UniProt Q00613 1-529). The following applies: protein: recombinant; tags: N-terminal GST; chain copies: 3; dsDNA, one strand shown. The method in brief:
as §1

For another test, the target named is T8, SPIC (Homo sapiens, UniProt Q8N5J4 1-248).
T8 sequence: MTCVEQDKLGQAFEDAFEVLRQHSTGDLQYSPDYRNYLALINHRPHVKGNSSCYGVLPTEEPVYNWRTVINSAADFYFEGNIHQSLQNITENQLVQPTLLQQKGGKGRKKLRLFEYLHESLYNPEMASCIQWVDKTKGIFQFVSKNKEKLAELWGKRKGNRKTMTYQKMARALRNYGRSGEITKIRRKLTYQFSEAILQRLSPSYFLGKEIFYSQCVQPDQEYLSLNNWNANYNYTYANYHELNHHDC
The following applies: protein: recombinant; tags: N-terminal GST; dsDNA, one strand shown. The method in brief:
as §1

The target of another test is ELF4 (Homo sapiens, UniProt Q99607 1-663). The following applies: protein: recombinant; tags: N-terminal GST; dsDNA, one strand shown. The method in brief:
as §1

Another test has as its target T9, ELK4 (Homo sapiens, UniProt P28324-2 1-405).
T9 sequence: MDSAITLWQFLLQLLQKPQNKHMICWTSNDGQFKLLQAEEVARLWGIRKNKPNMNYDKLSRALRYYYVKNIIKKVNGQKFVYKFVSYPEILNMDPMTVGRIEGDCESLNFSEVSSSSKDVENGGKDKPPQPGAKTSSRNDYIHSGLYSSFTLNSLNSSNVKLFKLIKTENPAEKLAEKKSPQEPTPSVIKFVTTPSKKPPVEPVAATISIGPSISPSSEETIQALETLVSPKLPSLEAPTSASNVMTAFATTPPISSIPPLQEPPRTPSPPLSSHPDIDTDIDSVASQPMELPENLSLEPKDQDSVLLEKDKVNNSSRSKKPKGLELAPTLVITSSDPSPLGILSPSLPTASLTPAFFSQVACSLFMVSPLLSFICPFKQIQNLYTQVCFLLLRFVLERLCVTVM
The following applies: protein: recombinant; tags: N-terminal GST; dsDNA, one strand shown. In a few lines:
as §1

For the next test, the target named is T10, ETV2 (Homo sapiens, UniProt O00321 1-342).
T10 sequence: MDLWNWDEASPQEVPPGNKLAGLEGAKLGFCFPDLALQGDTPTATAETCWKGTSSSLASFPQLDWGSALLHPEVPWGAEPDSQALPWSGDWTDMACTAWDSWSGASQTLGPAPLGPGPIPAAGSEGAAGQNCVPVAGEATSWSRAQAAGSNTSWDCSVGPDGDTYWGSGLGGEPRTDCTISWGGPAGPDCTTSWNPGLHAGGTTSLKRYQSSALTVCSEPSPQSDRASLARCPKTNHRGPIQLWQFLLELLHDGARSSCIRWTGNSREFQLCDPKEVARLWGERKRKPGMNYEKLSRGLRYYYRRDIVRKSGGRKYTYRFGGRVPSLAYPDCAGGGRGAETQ
The following applies: protein: recombinant; tags: N-terminal GST; dsDNA, one strand shown. In a few lines:
as §1

The next test deals with T11, ELF3 (Homo sapiens, UniProt P78545 1-371).
T11 sequence: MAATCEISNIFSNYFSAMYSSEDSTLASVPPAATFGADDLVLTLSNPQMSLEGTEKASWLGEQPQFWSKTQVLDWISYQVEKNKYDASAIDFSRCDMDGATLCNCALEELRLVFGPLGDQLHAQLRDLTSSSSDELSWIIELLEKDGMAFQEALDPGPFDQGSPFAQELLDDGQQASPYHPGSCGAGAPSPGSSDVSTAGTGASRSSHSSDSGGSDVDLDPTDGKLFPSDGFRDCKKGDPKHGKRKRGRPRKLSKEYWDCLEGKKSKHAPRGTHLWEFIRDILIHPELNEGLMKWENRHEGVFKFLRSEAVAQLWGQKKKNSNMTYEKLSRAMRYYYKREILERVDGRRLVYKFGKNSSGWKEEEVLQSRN
The following applies: protein: recombinant; tags: N-terminal GST; dsDNA, one strand shown. In a few lines: as §1

Another test addresses CRX (Homo sapiens, UniProt O43186 1-299). The following applies: protein: recombinant; tags: N-terminal GST; dsDNA, one strand shown. In a few lines: as §1
Another test addresses ETV1 (Homo sapiens, UniProt P50549 1-477). The following applies: protein: recombinant; tags: N-terminal GST; dsDNA, one strand shown. In a few lines:
as §1

Sequence of CRX (O43186 whole entry): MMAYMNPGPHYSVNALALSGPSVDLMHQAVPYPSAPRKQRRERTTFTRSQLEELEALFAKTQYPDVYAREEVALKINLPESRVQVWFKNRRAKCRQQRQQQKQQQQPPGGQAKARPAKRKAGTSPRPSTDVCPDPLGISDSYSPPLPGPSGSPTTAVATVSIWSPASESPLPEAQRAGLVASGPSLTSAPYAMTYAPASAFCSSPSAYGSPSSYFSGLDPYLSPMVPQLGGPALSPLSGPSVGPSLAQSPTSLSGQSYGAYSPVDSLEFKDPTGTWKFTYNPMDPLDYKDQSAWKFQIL
Sequence of HSF1 (Q00613 whole entry): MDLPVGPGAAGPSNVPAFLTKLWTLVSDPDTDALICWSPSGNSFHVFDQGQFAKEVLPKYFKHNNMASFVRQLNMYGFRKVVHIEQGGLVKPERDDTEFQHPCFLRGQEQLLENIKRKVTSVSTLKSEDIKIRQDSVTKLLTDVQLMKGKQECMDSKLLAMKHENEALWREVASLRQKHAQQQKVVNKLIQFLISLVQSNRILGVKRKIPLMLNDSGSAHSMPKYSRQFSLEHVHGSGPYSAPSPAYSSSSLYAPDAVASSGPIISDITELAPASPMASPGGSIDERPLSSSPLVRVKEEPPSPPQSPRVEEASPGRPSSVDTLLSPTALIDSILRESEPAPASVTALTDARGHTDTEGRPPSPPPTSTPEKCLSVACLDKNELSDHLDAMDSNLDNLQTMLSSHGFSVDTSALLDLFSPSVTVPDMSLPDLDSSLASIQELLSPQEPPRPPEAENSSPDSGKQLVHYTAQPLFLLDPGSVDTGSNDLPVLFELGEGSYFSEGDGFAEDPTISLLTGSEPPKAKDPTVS
Sequence of ETV1 (P50549 whole entry): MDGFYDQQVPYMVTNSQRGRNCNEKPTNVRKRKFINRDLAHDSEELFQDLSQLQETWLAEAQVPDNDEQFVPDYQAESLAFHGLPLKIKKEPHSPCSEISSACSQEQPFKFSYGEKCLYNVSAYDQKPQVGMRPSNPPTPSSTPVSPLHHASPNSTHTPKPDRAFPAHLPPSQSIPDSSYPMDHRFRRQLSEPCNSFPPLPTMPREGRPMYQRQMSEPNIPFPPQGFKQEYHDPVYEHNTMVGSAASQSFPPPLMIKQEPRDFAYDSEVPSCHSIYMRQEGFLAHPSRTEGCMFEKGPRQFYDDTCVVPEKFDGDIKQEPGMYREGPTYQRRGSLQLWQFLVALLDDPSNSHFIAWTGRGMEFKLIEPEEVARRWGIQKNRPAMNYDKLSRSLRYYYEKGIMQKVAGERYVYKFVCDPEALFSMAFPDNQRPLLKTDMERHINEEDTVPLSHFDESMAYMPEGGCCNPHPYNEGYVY
Sequence of ELF4 (Q99607 whole entry): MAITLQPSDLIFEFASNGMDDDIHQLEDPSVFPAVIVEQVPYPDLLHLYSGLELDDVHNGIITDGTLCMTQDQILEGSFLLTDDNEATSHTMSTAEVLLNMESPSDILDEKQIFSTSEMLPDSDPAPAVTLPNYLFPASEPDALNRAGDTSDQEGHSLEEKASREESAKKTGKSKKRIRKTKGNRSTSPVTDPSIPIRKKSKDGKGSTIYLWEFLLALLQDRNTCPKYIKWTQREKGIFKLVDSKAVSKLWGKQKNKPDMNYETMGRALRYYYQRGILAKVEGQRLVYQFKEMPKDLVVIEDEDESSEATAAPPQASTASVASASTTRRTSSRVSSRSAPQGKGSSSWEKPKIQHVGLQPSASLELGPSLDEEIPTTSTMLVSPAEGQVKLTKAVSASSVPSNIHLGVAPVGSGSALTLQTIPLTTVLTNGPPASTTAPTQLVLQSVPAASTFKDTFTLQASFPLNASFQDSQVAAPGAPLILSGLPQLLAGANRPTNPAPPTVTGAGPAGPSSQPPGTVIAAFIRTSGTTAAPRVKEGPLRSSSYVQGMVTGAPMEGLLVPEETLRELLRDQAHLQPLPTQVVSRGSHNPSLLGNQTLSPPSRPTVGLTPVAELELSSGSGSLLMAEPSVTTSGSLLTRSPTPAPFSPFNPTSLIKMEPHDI
Sequence of SPIB (Q01892 whole entry): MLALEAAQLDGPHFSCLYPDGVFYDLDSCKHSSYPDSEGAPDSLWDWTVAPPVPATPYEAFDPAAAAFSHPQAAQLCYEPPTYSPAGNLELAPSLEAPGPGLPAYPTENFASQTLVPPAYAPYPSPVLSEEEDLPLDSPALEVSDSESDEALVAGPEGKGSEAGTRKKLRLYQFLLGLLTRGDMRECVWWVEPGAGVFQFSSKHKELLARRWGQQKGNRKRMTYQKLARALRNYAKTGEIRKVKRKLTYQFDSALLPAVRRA

As to TTTCAA, the binding signal in the test with FLI1 was 1.24 fold enrichment (6-mer frequency, TF over GST control); in the test with ELK1 it was 1.23 fold enrichment (6-mer frequency, TF over GST control); with GABPA, 1.31 fold enrichment (6-mer frequency, TF over GST control); in the test with ERG, 1.25 fold enrichment (6-mer frequency, TF over GST control); in the test with ELF1, 1.3 fold enrichment (6-mer frequency, TF over GST control); with EHF, 1.3 fold enrichment (6-mer frequency, TF over GST control). For the same sequence, the binding signal was 1.32 fold enrichment (6-mer frequency, TF over GST control) with SPI1; 1.37 fold enrichment (6-mer frequency, TF over GST control) with SPIB; 1.33 fold enrichment (6-mer frequency, TF over GST control) with ELK3; 1.34 fold enrichment (6-mer frequency, TF over GST control) in the test with FEV; 1.29 fold enrichment (6-mer frequency, TF over GST control) with ETV5; 1.23 fold enrichment (6-mer frequency, TF over GST control) with HSF1. The binding signal in the test with SPIC was 1.33 fold enrichment (6-mer frequency, TF over GST control); with ELF4 it was 1.34 fold enrichment (6-mer frequency, TF over GST control); in the test with ELK4, 1.29 fold enrichment (6-mer frequency, TF over GST control); in the test with ETV2, 1.32 fold enrichment (6-mer frequency, TF over GST control); in the test with ELF3, 1.33 fold enrichment (6-mer frequency, TF over GST control); with CRX it was 1.34 fold enrichment (6-mer frequency, TF over GST control). In addition, the binding signal with ETV1 is 1.33 fold enrichment (6-mer frequency, TF over GST control).
